We go through 18 compounds from PubChem BioAssay.

Values without a mark were called inactive. For part of these data: Entries with a potency or affinity are not part of this list. Activity calls are given as the source filed them. Unless noted, no rule for the calls is given here.

Experiment [1] in a line: antimalarial activity against Dd2 strain (AID 2302;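 active = growth inhibition above 50% at the single 2 µM test dose, taken to imply half-maximal potency below 2 µM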;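 also: 0% = DMSO untreated growth and 100% = chloroquine plus artemisinin killed control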). The conditions noted are these: P. falciparum Dd2 in RBCs, LDH growth readout, 72 h; at 2 µM; hits give high values.
Experiment [2] can be described thus: human hepatoma cell viability loss – ATP luminescence, cytotoxicity control for P. falciparum antimalarial project, primary screen (AID 2303;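 active = inhibition above 50%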;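 also: 0% = DMSO wells and 100% = digitonin-killed cells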). The conditions noted are these: HepG2 viability, 24-48 h, at 10 µM, hits give high values.
In experiment [3] the target is L-lactate dehydrogenase (Plasmodium falciparum (isolate CDC / Honduras)) (UniProt Q27743). Description: PfLDH activity inhibition – cell lysate, 3D7 strain, counter-screen for P. falciparum growth inhibition project (AID 2304).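 Also: 0% = vehicle and 100% = reference inhibitor.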 The conditions noted are these: P. falciparum 3D7 crude extract, LDH APAD/NBT absorbance; at 2 µM; hits give high values.
Sequence of L-lactate dehydrogenase (Plasmodium falciparum (isolate CDC / Honduras)) (Q27743 whole entry, looked up): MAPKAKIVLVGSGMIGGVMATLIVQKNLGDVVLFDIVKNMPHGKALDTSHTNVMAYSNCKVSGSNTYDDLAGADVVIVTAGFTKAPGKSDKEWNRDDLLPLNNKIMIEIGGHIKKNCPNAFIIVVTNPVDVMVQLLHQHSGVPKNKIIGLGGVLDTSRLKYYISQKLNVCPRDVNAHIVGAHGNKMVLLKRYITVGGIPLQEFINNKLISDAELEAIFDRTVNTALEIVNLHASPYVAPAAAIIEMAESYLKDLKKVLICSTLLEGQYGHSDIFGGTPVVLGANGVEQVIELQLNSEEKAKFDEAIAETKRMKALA
Experiment [4] is described as follows: inhibition of 3D7 malaria parasite growth – strain 3D7 (AID 2306).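 Also: 0% = DMSO wells and 100% = chloroquine plus artemisinin control wells.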 The following applies: P. falciparum 3D7 erythrocytic growth, LDH absorbance, 72 h; at 2 µM; hits give high values.
Experiment [5] concerns the target Calcium-dependent protein kinase 1 (Plasmodium falciparum (isolate 3D7)) (UniProt P62344). Description: PfCDPK1 kinase inhibitors, biochemical, TCAMS library (AID 1159585; cut-off not given, nearly all actives have IC50 up to about 0.98 µM;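 also: inhibitors leave more ATP so luminescence rises with inhibition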). The following applies: recombinant PfCDPK1, Kinase-Glo ATP depletion luminescence. A general note: Kinase-Glo reads ATP consumption through a luciferase reaction.
Experiment [6] concerns the target Plasmodium falciparum protein kinase 6 (PK6, PF3D7_1337100) (UniProt Q8IDW1). Put plainly: PfPK6 kinase inhibitors, biochemical, TCAMS library (AID 1159586). The conditions noted are these: recombinant PfPK6, Kinase-Glo ATP depletion luminescence.
For experiment [7], the target named is Protein kinase 7 (PK7), Plasmodium falciparum 3D7 (PF3D7_0213400) (UniProt Q7YTF7). Description: inhibition of Plasmodium PK7 catalytic activity – biochemical, TCAMS antimalarial set, Kinase-Glo luminescence (AID 1159587). The following applies: recombinant PfPK7, Kinase-Glo ATP depletion luminescence.
Sequence of Protein kinase 7 (PK7), Plasmodium falciparum 3D7 (PF3D7_0213400) (Q7YTF7 1-343): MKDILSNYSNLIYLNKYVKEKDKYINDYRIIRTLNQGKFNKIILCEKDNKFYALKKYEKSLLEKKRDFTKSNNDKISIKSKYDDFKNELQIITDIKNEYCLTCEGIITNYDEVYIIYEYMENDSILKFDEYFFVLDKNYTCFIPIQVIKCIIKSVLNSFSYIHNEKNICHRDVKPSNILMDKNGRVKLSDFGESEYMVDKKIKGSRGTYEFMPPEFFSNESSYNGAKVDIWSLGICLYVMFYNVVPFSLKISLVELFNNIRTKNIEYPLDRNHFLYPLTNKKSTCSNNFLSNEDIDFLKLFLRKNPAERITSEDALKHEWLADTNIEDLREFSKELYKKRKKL
The target of experiment [8] is Calcium-dependent protein kinase 4 (Plasmodium falciparum (isolate 3D7)) (UniProt Q8IBS5). Description: PfCDPK4 kinase inhibitors, biochemical, TCAMS library (AID 1159588; cut-off not given, nearly all actives have IC50 up to about 0.91 µM). The following applies: recombinant PfCDPK4, Kinase-Glo ATP depletion luminescence.
Sequence of Calcium-dependent protein kinase 4 (Plasmodium falciparum (isolate 3D7)) (Q8IBS5 whole entry, looked up): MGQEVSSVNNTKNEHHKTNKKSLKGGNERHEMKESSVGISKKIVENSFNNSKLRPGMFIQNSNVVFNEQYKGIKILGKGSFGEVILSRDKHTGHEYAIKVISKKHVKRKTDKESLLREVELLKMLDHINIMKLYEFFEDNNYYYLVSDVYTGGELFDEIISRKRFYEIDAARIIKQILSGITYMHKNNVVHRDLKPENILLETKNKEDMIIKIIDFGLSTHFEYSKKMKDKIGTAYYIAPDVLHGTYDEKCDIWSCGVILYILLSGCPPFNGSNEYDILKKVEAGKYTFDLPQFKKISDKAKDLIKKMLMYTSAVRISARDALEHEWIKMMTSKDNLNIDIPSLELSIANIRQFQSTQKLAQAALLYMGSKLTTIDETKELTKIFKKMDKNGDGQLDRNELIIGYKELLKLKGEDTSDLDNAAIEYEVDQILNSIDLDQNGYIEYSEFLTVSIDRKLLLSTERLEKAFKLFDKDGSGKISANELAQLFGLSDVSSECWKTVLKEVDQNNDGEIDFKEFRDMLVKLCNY

Sequence of Calcium-dependent protein kinase 1 (Plasmodium falciparum (isolate 3D7)) (P62344 whole entry, looked up): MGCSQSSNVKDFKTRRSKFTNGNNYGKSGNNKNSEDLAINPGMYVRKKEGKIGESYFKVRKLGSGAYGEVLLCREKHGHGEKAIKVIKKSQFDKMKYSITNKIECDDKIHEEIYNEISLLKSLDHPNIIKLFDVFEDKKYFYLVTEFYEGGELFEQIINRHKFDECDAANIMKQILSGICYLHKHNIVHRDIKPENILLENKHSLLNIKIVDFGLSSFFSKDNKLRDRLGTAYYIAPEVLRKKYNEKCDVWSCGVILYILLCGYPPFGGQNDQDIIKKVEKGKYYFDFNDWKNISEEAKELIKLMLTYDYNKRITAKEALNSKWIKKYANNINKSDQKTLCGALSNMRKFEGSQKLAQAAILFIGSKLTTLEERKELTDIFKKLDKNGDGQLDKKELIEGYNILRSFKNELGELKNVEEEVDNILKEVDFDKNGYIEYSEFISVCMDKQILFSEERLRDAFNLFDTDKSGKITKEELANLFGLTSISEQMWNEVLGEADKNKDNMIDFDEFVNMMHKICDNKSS
Sequence of Plasmodium falciparum protein kinase 6 (PK6, PF3D7_1337100) (Q8IDW1 1-305): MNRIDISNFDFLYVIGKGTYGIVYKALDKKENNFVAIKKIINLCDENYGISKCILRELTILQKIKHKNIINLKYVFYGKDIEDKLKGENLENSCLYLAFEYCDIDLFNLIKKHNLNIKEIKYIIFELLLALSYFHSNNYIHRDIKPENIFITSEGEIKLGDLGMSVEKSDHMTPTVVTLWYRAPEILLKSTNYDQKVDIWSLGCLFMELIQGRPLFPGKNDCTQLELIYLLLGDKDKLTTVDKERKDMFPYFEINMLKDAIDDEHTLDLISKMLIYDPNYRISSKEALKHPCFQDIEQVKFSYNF

A word on the inhibition: it is the relative decrease from the control value, in per cent. Turning to `COc1cccc2cc(C(=O)N[C@@H](CC(C)C)C(=O)NC3CC[C@@H](C)N(C(=O)Nc4ccncc4)CC3=O)oc12` (some centres undefined), the figures for the growth inhibition in experiment [1] and in experiment [4] were 90% (active) and 95% (active), respectively. For the same compound, the inhibition in experiment [2] is 7%; in experiment [3] it was -7%. Besides, the outcome in experiment [5], in experiment [6], in experiment [7] and in experiment [8] was inactive.
For the compound `COc1ccc(N2CCN(CCCCNC(=O)c3ccc(NC(=O)c4cc(C(F)(F)F)cc(C(F)(F)F)c4)cc3)CC2)cc1OC`, the growth inhibition in experiment [1] was 100% (active); in experiment [4], 101% (active). For the same compound, the inhibition was 9% in experiment [2] and 1% in experiment [3]. Besides, the outcome in experiment [5], in experiment [6], in experiment [7] and in experiment [8] was inactive.
`N#Cc1ccc(-c2ccc(C(=O)NCCCCN3CCC(c4ccc5c(c4OCc4ccccn4)CCCC5)CC3)cc2)cc1`: the figures for the growth inhibition in experiment [1] and in experiment [4] were 39% and 96% (active), respectively. The inhibition in experiment [2] is 37%; in experiment [3], 6%. Further, the outcome in experiment [5], in experiment [6], in experiment [7] and in experiment [8] was inactive.
As to `CCN(CC)C(=O)c1cccc(/C=C/c2ccc(-c3c(C)[nH]c(C)c(Cl)c3=O)cc2)c1`, the growth inhibition in experiment [1] and in experiment [4] was 96% (active) throughout. Besides, the values for the inhibition in experiment [2] and in experiment [3] were 9% and 6%, respectively. Besides, the outcome in experiment [5], in experiment [6], in experiment [7] and in experiment [8] was inactive.
Regarding `Cc1cc(NN=Cc2cccc(F)c2)c2cc(F)ccc2n1`, the growth inhibition in experiment [1] was 99% (active); in experiment [4] it was 101% (active). Further, the inhibition is 7% in experiment [2] and -1% in experiment [3]. For the same compound, the result in experiment [5], in experiment [6], in experiment [7] and in experiment [8] was inactive.
In the case of `O=C(Nc1ccc(OC2CCN(Cc3ccc(F)cc3)CC2)c(Cl)c1)c1ccsc1`, the figures for the growth inhibition in experiment [1] and in experiment [4] were 90% (active) and 94% (active), respectively. Further, the figures for the inhibition in experiment [2] and in experiment [3] were 5% and 7%, respectively. In addition, the outcome in experiment [5], in experiment [6], in experiment [7] and in experiment [8] was inactive.
`c1ccc(Oc2ccc(Nc3ccnc4ccc(-c5ccco5)cc34)cc2)cc1`: the growth inhibition was 32% in experiment [1] and 87% (active) in experiment [4]. Also, the inhibition in experiment [2] was -4%; in experiment [3] it was -1%. Also, the outcome in experiment [5], in experiment [6], in experiment [7] and in experiment [8] was inactive.
Regarding `CC(=O)c1sc(NC(=O)Nc2ccc(C)cc2C)nc1C`, the growth inhibition is 68% (active) in experiment [1] and 96% (active) in experiment [4]. Moreover, the inhibition in experiment [2] was 5%; in experiment [3], 0%. The outcome in experiment [5], in experiment [6], in experiment [7] and in experiment [8] was inactive.
Regarding `O=C(NCc1ccccc1)c1ncn(CCCN2CCC(N3CCCC3)CC2)c1-c1ccc(Cl)c(Cl)c1`, the growth inhibition in experiment [1] is 36%; in experiment [4] it was 89% (active). Moreover, the figures for the inhibition in experiment [2] and in experiment [3] were 8% and 3%, respectively. Moreover, the outcome in experiment [5], in experiment [6], in experiment [7] and in experiment [8] was inactive.
On to `Cc1c2ccc(N(C)c3ccnc(Nc4ccc5c(c4)nc(NC(C)C)n5C)n3)cc2nn1C`, for which the growth inhibition in experiment [1] and in experiment [4] was 100% (active) in each case. In addition, the inhibition was 2% in experiment [2] and -4% in experiment [3]. For the same compound, the result in experiment [5], in experiment [6], in experiment [7] and in experiment [8] was inactive.
Regarding `Cc1ccc(C(=O)NC2C(=O)NC2c2ccccc2)c(C)c1` (centres undefined), the growth inhibition in experiment [1] is -1%; in experiment [4], 90% (active). The inhibition in experiment [2] is 7%; in experiment [3], -4%. Moreover, the outcome in experiment [5], in experiment [6], in experiment [7] and in experiment [8] was inactive.
For the compound `CN(C)CCn1c(=N)n(CC(O)c2ccc(Cl)c(Cl)c2)c2ccccc21` (centres undefined), the growth inhibition in experiment [1] was 6%; in experiment [4] it was 99% (active). Further, the inhibition is 20% in experiment [2] and -2% in experiment [3]. In addition, the outcome in experiment [5], in experiment [6], in experiment [7] and in experiment [8] was inactive.
Regarding `Cc1cc(C(=O)CN2C(=O)NC3(CCCc4ccccc43)C2=O)c(C)n1Cc1ccc(F)cc1` (centres undefined), the figures for the growth inhibition in experiment [1] and in experiment [4] were 53% (active) and 92% (active), respectively. Moreover, the inhibition in experiment [2] is 4%; in experiment [3], 2%. Further, the result in experiment [5], in experiment [6], in experiment [7] and in experiment [8] was inactive.
As for `OCCOCn1cnc2cnc(N[C@H]3OC[C@H](O)[C@@H](O)[C@@H]3O)nc21`, the values for the growth inhibition in experiment [1] and in experiment [4] were -2% and 82% (active), respectively. For the same compound, the inhibition in experiment [2] was 42%; in experiment [3], 0%. Further, the outcome in experiment [5], in experiment [6], in experiment [7] and in experiment [8] was inactive.
As for `CCc1[nH]nc(C(=O)Nc2cccc(N3CCCC3)c2)c1C`, the growth inhibition in experiment [1] is 52% (active); in experiment [4], 81% (active). The inhibition is 15% in experiment [2] and 1% in experiment [3]. In addition, the outcome in experiment [5], in experiment [6], in experiment [7] and in experiment [8] was inactive.
With `Cc1cc(NN=Cc2ccc(F)cc2)c2cc(F)ccc2n1`, the growth inhibition in experiment [1] was 61% (active); in experiment [4], 101% (active). The inhibition in experiment [2] is 6%; in experiment [3], -4%. Moreover, the outcome in experiment [5], in experiment [6], in experiment [7] and in experiment [8] was inactive.
Take `O=C(N1CCN(c2ccc(C(F)(F)F)cc2[N+](=O)[O-])CC1)C(Cl)(Cl)Cl`: the values for the growth inhibition in experiment [1] and in experiment [4] were 99% (active) and 101% (active), respectively. The inhibition in experiment [2] is 29%; in experiment [3] it was 0%. For the same compound, the outcome in experiment [5], in experiment [6], in experiment [7] and in experiment [8] was inactive.
Regarding `COc1ccc(OC)c(NC(=O)CSc2nc(-c3ccccc3Cl)ns2)c1`, the growth inhibition in experiment [1] is 32%; in experiment [4], 95% (active). Moreover, the inhibition in experiment [2] was -8%; in experiment [3], -1%. Besides, the result in experiment [5], in experiment [6], in experiment [7] and in experiment [8] was inactive.
